Experimental data as given in PubChem BioAssay.
Activity calls are given as the source filed them.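 The calls were made as follows, unless noted: active = visual image review flags a hit and inhibition of aggregation exceeds 20%; inconclusive = visual hit but inhibition at or below 20%; inactive = no hit on visual image review.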

Tests used:
[1] = inhibitors of TNFa-induced NFkB p65 translocation, primary screen, imaging, HUVEC, MLSMR starter and 10KST1 sets (AID 438;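 active = inhibition above 20% together with a positive visual image hit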;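 also: compound added about 3h40 before a 20 min TNFalpha stimulation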;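 as to inhibition: signal is the nuclear over cytoplasmic p65 intensity ratio per well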); conditions: HUVEC TNFa-induced p65 nuclear translocation; cell count: measured here: nuclei count (cytotoxicity indicator), at 2.08 µM; inhibition: at 2 µM, stronger effect = higher value, 0% TNFa-plus-vehicle, 100% no-TNFa wells
[2] = inhibitors of mutant huntingtin aggregation, primary screen, imaging, exon1htt(103Q)mCFP cells, high-content imaging (AID 483); conditions: exon1htt(103Q)mCFP cell line, aggregate imaging, at 2 µM; inhibition of aggregation: stronger effect = higher value; nuclei count: measured here: cell count, toxicity;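 also: compound exposure lasted 3 days before fixation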;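 as to nuclei count: percent of the per-plate median nuclei count of sample wells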
[3] = inhibitors of E-selectin induction by TNFa, primary screen, imaging, HUVEC, immunofluorescence, MLSMR starter and 10KST1 sets (AID 487;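 active = visually confirmed hit in the image check and inhibition above 20%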;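 as to inhibition: signal is fraction of cell area covered by stained E-selectin grains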;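 as to nuclei count: 100% = median nuclei count of all wells on the same plate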); conditions: HUVEC TNFalpha-induced E-selectin immunofluorescence imaging, at 2 µM; inhibition: stronger effect = higher value; nuclei count: measured here: cell number, toxicity
[4] = target: Voltage-gated potassium channel subunit beta-2 (Rattus norvegicus) (UniProt P62483); assay: KvBeta enzyme negative modulators, primary screen, biochemical, NADPH fluorescence (AID 622;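 active = fluorescence slope higher than the sample average by over 3 SD, cut at about -0.22 in these data, passing the limit was not always enough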;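 also: slope of raw intensity against log time taken from 70 to 1610 s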); conditions: recombinant KvBeta, 4-cyanobenzaldehyde reduction, at 10 µM, stronger effect = higher value
[5] = target: Voltage-gated potassium channel subunit beta-2 (Rattus norvegicus) (UniProt P62483); assay: KvBeta positive modulators, primary screen, biochemical, NADPH fluorescence (AID 623;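 active = NADPH fluorescence slope more negative than the mean of all samples by about 3 SD, 99.7% confidence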;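 also: fluorescence intensity change per second fitted from 20 to 320 s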); conditions: Recombinant KvBeta, NADPH fluorescence decrease slope, 10 min; at 10 µM; stronger effect = lower value
[6] = target: Alpha-2C adrenergic receptor (Homo sapiens) (UniProt P18825); assay: modulators of alpha2C/GIRK thallium flux, primary screen, cell-based, HEK293 alpha2C/GIRK1/2 (AID 624;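 active = fluorescence slope after compound addition differing from the mean of all screened samples at 99.7% confidence, in either direction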;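 also: slope of fluorescence ratio to pre-addition baseline per second over 15 to 24 s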); conditions: thallium flux BTC fluorescence, at 10 µM, actives lie on both sides
[7] = inhibitors of Sendai virus-induced IRF3 signaling, primary screen, TLR/RLR signaling modifier project, cell-based, Sendai virus stimulus, luciferase, 10K MLSCN set (AID 602276;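 active = inhibition at or above 50% at 10 µM; inactive = inhibition below 50%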;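 also: firefly luciferase from ISG56 promoter only with Renilla not read in this screen; 0% = Sendai virus plus DMSO and 100% = medium plus DMSO without virus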); conditions: HEK293 RL24 IRF3 luciferase reporter, at 10 µM, stronger effect = higher value
[8] = inhibitors of poly I:C-induced TLR3 signaling, primary screen, cell-based, poly I:C stimulus, luciferase, 10K MLSCN set (AID 602277;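 active = inhibition of the reporter signal at or above 50%; inactive = inhibition below 50%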); conditions: HEK293-TLR3 RL24 IRF3 luciferase reporter, at 10 µM, stronger effect = higher value

Alpha-2C adrenergic receptor (Homo sapiens), sequence (P18825 whole entry, looked up): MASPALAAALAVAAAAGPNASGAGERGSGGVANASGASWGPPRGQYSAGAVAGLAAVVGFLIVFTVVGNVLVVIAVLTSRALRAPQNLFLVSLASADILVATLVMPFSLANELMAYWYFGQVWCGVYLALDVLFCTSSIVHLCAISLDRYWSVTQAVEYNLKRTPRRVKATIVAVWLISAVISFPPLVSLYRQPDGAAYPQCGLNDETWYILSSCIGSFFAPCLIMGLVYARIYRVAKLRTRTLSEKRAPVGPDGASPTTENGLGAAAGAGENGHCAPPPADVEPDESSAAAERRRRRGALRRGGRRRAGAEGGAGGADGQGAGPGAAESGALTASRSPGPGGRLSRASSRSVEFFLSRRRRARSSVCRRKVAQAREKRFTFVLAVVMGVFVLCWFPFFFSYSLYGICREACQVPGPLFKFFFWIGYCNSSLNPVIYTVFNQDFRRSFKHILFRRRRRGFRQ
Voltage-gated potassium channel subunit beta-2 (Rattus norvegicus), sequence (P62483 whole entry, looked up): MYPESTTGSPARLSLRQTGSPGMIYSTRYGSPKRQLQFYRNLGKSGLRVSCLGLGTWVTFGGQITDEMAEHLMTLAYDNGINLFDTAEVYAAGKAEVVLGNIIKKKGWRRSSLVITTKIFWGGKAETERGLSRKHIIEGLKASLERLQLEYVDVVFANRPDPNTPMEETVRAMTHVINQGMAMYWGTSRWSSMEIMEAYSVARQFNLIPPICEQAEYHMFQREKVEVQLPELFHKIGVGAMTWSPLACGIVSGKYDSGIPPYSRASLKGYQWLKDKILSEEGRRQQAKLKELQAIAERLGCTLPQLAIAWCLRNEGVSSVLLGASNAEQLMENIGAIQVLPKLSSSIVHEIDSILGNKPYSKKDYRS

| SMILES | cell count [1] | inhibition [1] | inhibition of aggregation [2] | nuclei count [2] | inhibition [3] | nuclei count [3] | fluorescence slope [4] | NADPH fluorescence slope [5] | slope [6] | inhibition [7] | inhibition [8] |
| --- | --- | --- | --- | --- | --- | --- | --- | --- | --- | --- | --- |
| CCOC(=O)N1CCN(C(=O)COc2ccc(Br)cc2Cl)CC1 | 317 | 2% (inactive) | -6.6% (inactive) | 98.4% | -27.2% (inactive) | 118% | -0.445 (inactive) | -5.1e-05 (inactive) | 0.00378 (inactive) | 6.45% (inactive) | 30.7% (inactive) |
| COc1ccccc1OCC(=O)NCC1CCCCC1 | 394 | -28.2% (inactive) | 5.6% (inactive) | 108% | 28.4% (inactive) | 102% | -0.413 (inactive) | -2.9e-05 (inactive) | 0.00305 (inactive) | -1.17% (inactive) | -7.1% (inactive) |
| CCN(Cc1cc2ccccc2[nH]c1=O)S(=O)(=O)c1ccccc1 | 642 | 7.5% (inactive) | 9.9% (inactive) | 104% | 38.9% (inactive) | 104% | -0.627 (inactive) | 1.2e-05 (inactive) | 0.00647 (inactive) | 12.2% (inactive) | 5.79% (inactive) |
| COc1ccc(C2/C(=C(/O)c3ccccc3)C(=O)C(=O)N2C)cc1 (stereo not drawn) | 424 | -0.5% (inactive) | 7.8% (inactive) | 106% | -25.9% (inactive) | 110% | -0.369 (inactive) | 4.1e-06 (inactive) | 0.00577 (inactive) | 14.9% (inactive) | 37.5% (inactive) |
| FC(F)(F)c1cc(-c2ccco2)nc(NCc2ccco2)n1 | 589 | 14.6% (inactive) | 28.3% (inactive) | 95.5% | -24.3% (inactive) | 94.8% | -0.194 (inactive) | -3e-05 (inactive) | 0.00472 (inactive) | 14.2% (inactive) | 13.8% (inactive) |
| CCN(C(=O)COC(=O)c1cc(C)n(-c2ccc(F)cc2)c1C)C1CCS(=O)(=O)C1 (stereo not drawn) | 496 | -3.4% (inactive) | -3.9% (inactive) | 114% | -35.5% (inactive) | 115% | -0.537 (inactive) | 3.5e-06 (inactive) | 0.00451 (inactive) | 13.2% (inactive) | 13% (inactive) |
| O=C(Cn1cnc2c(cnn2-c2ccc(F)cc2)c1=O)N1CCCc2ccccc21 | 427 | 1.5% (inactive) | 2.1% (inactive) | 104% | -61.6% (inactive) | 110% | -0.628 (inactive) | -5.2e-05 (inactive) | 0.00385 (inactive) | 11.3% (inactive) | 6.11% (inactive) |
| CN(Cc1ccccc1)C(=O)c1ccccc1NC(=O)c1ccco1 | 349 | -9.3% (inactive) | -4.5% (inactive) | 86% | -102% (inactive) | 130% | -0.333 (inactive) | -6e-05 (inactive) | 0.00495 (inactive) | -13.9% (inactive) | 98.1% (active) |
| COc1ccccc1NC(=O)NCCCN1CCN(c2cccc(Cl)c2)CC1 | 628 | -11.6% (inactive) | 13.1% (inactive) | 112% | -47.7% (inactive) | 118% | -0.556 (inactive) | 1e-05 (inactive) | 0.00548 (inactive) | -24.8% (inactive) | -19.5% (inactive) |
| CCCCSc1nnc([C@H](C)NC(=O)OC(C)(C)C)o1 | 345 | 0.2% (inactive) | -2.7% (inactive) | 104% | -34.4% (inactive) | 112% | -0.266 (inactive) | -2.9e-05 (inactive) | 0.00436 (inactive) | 11.6% (inactive) | 14.8% (inactive) |
| c1ccc(C(Cc2nc(-c3ccccn3)no2)c2ccccc2)cc1 | 337 | -8% (inactive) | 4% (inactive) | 110% | -83.3% (inactive) | 100% | -0.449 (inactive) | -6.2e-05 (inactive) | 0.00562 (inactive) | 20.3% (inactive) | 14.4% (inactive) |
| Cc1ccc(NC(=O)C2CCCN2S(=O)(=O)c2cccc3cccnc23)cc1F (stereo not drawn) | 577 | -1.1% (inactive) | 3.5% (inactive) | 71.6% | -56.2% (inactive) | 100% | -0.55 (inactive) | -3.9e-05 (inactive) | 0.00633 (inactive) | 9.99% (inactive) | 33.6% (inactive) |
| Cc1cc(C(N)=O)c2cc(Br)ccc2n1 | 367 | 5.5% (inactive) | 0.7% (inactive) | 94.5% | -54% (inactive) | 120% | -0.436 (inactive) | -5.1e-05 (inactive) | 0.0072 (inactive) | 4.62% (inactive) | 32.5% (inactive) |
| O=C(CN1C(=O)NC2(CCCCC2)C1=O)Nc1ccc(S(=O)(=O)N2CCOCC2)cc1 | 460 | 5.2% (inactive) | -2.3% (inactive) | 93.7% | 29.7% (inactive) | 96.2% | -0.49 (inactive) | -7.9e-06 (inactive) | 0.00589 (inactive) | 9.77% (inactive) | 34.3% (inactive) |
| Cc1ccc(O)c(-c2cc3ccccc3[nH]2)c1 | 616 | -4.8% (inactive) | 20% (inactive) | 98.8% | -37.9% (inactive) | 109% | -0.46 (inactive) | -3.3e-05 (inactive) | 0.00556 (inactive) | -4.2% (inactive) | -87.3% (inactive) |
| CCCC(C)c1nnc(NC(=O)C2CCCO2)s1 (stereo not drawn) | 575 | 0% (inactive) | -11.3% (inactive) | 97.6% | 9.1% (inactive) | 103% | -0.524 (inactive) | -4e-05 (inactive) | 0.00609 (inactive) | -3.58% (inactive) | -11.9% (inactive) |
| CCOc1ccc2nc(NC(=O)CSc3nnnn3C3CCCCC3)sc2c1 | 401 | 1.7% (inactive) | -8% (inactive) | 108% | -74.4% (inactive) | 92.8% | -0.393 (inactive) | -3.7e-05 (inactive) | 0.00315 (inactive) | -4.95% (inactive) | -46.7% (inactive) |
| O=C(CN1c2cccc3cccc(c23)S1(=O)=O)N1CCOCC1 | 253 | -5.5% (inactive) | 16% (inactive) | 83% | -59.8% (inactive) | 101% | -0.189 (inactive) | -1.8e-05 (inactive) | 0.00514 (inactive) | 17% (inactive) | 13.6% (inactive) |
| O=C(Nn1cnnc1)c1cc2c(s1)CCCC2 | 346 | -3.4% (inactive) | -5.7% (inactive) | 108% | -41.7% (inactive) | 112% | -0.411 (inactive) | -4.9e-05 (inactive) | 0.00357 (inactive) | -4.21% (inactive) | 7.24% (inactive) |
| CC(C)n1nc(C(=O)Nc2nc3ccc(S(C)(=O)=O)cc3s2)c2ccccc2c1=O | 452 | -6.8% (inactive) | -5.5% (inactive) | 35.2% | -52.1% (inactive) | 117% | -0.265 (inactive) | -2.5e-05 (inactive) | 0.00538 (inactive) | 18.5% (inactive) | 29.9% (inactive) |
| c1cc(CNc2ccc3c(c2)OCO3)ccn1 | 240 | -3.9% (inactive) | 17.7% (inactive) | 83.7% | -91.7% (inactive) | 112% | -0.48 (inactive) | -1.4e-05 (inactive) | 0.00585 (inactive) | -9.22% (inactive) | 13.6% (inactive) |
| CCOC(=O)c1[nH]c(CSc2nnc(-c3ccncc3)n2CCOC)c(C(=O)OCC)c1C | 368 | 1.1% (inactive) | -5.7% (inactive) | 107% | -89.1% (inactive) | 127% | -0.486 (inactive) | 1.9e-05 (inactive) | 0.00635 (inactive) | 8.8% (inactive) | 11.1% (inactive) |
| Cc1ccc(-c2noc(COc3ccccc3C)n2)cc1 | 607 | -7.8% (inactive) | 12.3% (inactive) | 110% | 35.1% (inactive) | 129% | -0.484 (inactive) | 1.6e-05 (inactive) | 0.0049 (inactive) | -24.5% (inactive) | -88.2% (inactive) |
| COc1ccc(N(CC(=O)NCCSC(C)(C)C)S(C)(=O)=O)c(OC)c1 | 387 | -1.4% (inactive) | 12.9% (inactive) | 104% | -18.2% (inactive) | 120% | -0.537 (inactive) | 0.000155 (inactive) | 0.00708 (inactive) | 18.9% (inactive) | 20.9% (inactive) |
| COc1ccc(-c2cc(C(F)(F)F)nc(N3CCN(c4ccc(F)cc4)CC3)n2)cc1OC | 827 | -10.7% (inactive) | -2.4% (inactive) | 105% | -107% (inactive) | 122% | -0.52 (inactive) | 2.2e-05 (inactive) | 0.00763 (inactive) | -20.5% (inactive) | -7.7% (inactive) |
| N#CCCCCn1c(-c2cncs2)nc2ccccc21 | 431 | 14.1% (inactive) | 3.5% (inactive) | 101% | 22.2% (inactive) | 107% | -0.385 (inactive) | -4.5e-05 (inactive) | 0.00375 (inactive) | 14.5% (inactive) | 15.9% (inactive) |
| O=C(COC(=O)c1ccccc1Oc1ccccc1)NC1CCS(=O)(=O)C1 (stereo not drawn) | 33 | 74.9% (active) | 0% (inactive) | 95.2% | -124% (inactive) | 116% | -0.521 (inactive) | -1.6e-05 (inactive) | 0.00666 (inactive) | 8.04% (inactive) | -20% (inactive) |
| CCN(CC)CCNC(=O)c1ccc(N2CCCCC2)c(NS(=O)(=O)c2ccc(C)cc2)c1 | 370 | 6.9% (inactive) | 1.6% (inactive) | 97.8% | -16% (inactive) | 122% | -0.557 (inactive) | -3.5e-05 (inactive) | 0.00347 (inactive) | 13.5% (inactive) | 13.1% (inactive) |
